# Measured values from PubChem BioAssay (NCI).
# Compounds without any hit were thinned out: in the full panel of roughly 83,000, 20% have a hit.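 Negative percent growth values reflect cell death: -40 means 40% of the cells present at the start died, and -100 means all died.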 Values without a mark were called inactive. Activity calls are given as the source filed them.
# System: PC-3 prostate
# Test: NCI-60 one-dose screen, 48 h (100 = growth as untreated, 0 = no growth, -100 = all killed)
# Conditions: 10 µM unless noted
# Procedure: Growth inhibition of the PC-3 human tumor cell line is measured as a screen for anti-cancer activity. Cells are grown in 96 well plates and exposed to the test compound for 48 hours. Compounds are tested at a single concentration, which is 10^-5 M for most compounds. The reported endpoint is percent growth (GI% or GIPRCNT), where numbers from 0 - 100% represent growth inhibition, and numbers from -100% - 0 represent cell death. For example, a value of 40 represents 60% growth inhibition. A value of 0 means no net growth occurred over the course of the experiment. A value of -40 indicates 40% of cells at the beginning of the experiment died by the end of the experiment. A value of -100 means all cells are dead at the end of the experiment.
# NCI-60 Human Tumor Cell Lines Screen was performed using the standard one-dose NCI protocol, which is described in more detail at https://dtp.cancer.gov/discovery_development/nci-60/default.htm.
# Compounds with GIPRCNT values below 10 were considered active. Activity score was based on GIPRCNT using the following formula: […]
# Score is 0 for GIPRCNT values of 100 or above, 50 for GIPRCNT values of 0, and 100 for GIPRCNT values of -100.
row,Structure (SMILES),growth
1,O=C(/C=C/c1ccco1)c1ccc(Nc2ccnc3cc(Cl)ccc23)cc1,80.5%
2,CO[C@H]1/C=C/O[C@@]2(C)Oc3c(C)c(O)c4c(O)c(c5c(nc6cc(C)ccn65)c4c3C2=O)NC(=O)/C(C)=C\C=C\[C@H](C)[C@H](O)[C@@H](C)C(O)[C@@H](C)[C@H](OC(C)=O)[C@@H]1C (stereo not given in full),90.4%
3,CC(C)=CCC[C@](C)(O)C1CC[C@]2(C)[C@@H]1CC[C@@H]1[C@@]3(C)CC/C(=N\OCCC#N)C(C)(C)[C@@H]3CC[C@]12C (stereo not given in full),62.3%
4,O=C(Nc1cccc2c1C(=O)c1cccc(NC(=O)c3ccc(C(=O)Nc4cccc5c4C(=O)c4cccc(NC(=O)c6ccccc6)c4C5=O)cc3)c1C2=O)c1ccccc1,87.7%
5,COC(=O)c1nc(-c2ccccc2)oc1S(=O)(=O)N1CCN(c2ccc(OC)cc2)CC1,63.9%
6,Cc1nc2ccccc2c(/C=C/c2ccc(Cl)cc2)c1C(=O)/C=C/c1ccccc1,23.3%
7,COC(=O)c1ccc(-n2cc(CCCOS(=O)(=O)c3ccc(F)cc3)nn2)cc1,93.4%
8,CC(C)(C)n1cc(-c2ccnc(NCCNS(=O)(=O)c3ccc(C(F)(F)F)cc3)c2)c(-c2ccccc2)n1,65.8%
9,COc1ccc(S(=O)(=O)Oc2ccc(-c3sc4cc(OS(=O)(=O)c5ccc(OC)cc5)ccc4c3C(=O)c3ccc(OCCN4CCCCC4)cc3)cc2)cc1,106%
10,O=C(Cn1cc(CSc2nc3ccccc3o2)nn1)Nc1ccc([N+](=O)[O-])cc1,92%
11,CN1CCN(CCCNC(=O)c2c3c(n4ccccc24)C(=O)c2ncccc2C3=O)CC1,-1.89% (active)
12,Cc1nc2c(c(-c3ccccc3)n1)Cc1c(ccc3ccccc13)O2,87.5%
13,COc1cc(C2CC(c3cccc(Nc4ccncc4)c3)=Nc3c(N)ncnc3N2)cc(OC)c1OC (stereo not given),93.8%
14,C#CC(F)(F)[C@]1(O)CCC2C3CCC4=CC(=O)CCC4=C3[C@@H](c3ccc(N(C)C)cc3)C[C@@]21C (stereo not given in full),66%
15,COc1cc(C(=O)/C=C/c2c(-c3cccs3)nc3sc(C)cn23)cc(OC)c1OC,8.02% (active)
16,CC1=NN(c2cccc(Cl)c2)C(=O)/C1=C\C=C\c1ccccc1,45.5%
17,O=C(N/N=C/c1ccccc1Cl)c1ccccc1Nc1ccnc(C(F)(F)F)c1,2.99% (active)
18,COc1ccc(-n2c(=O)n(-c3ccc(-c4nc5ccc(F)cc5s4)cc3)c(=O)c3cccnc32)cc1,94.5%
19,CC1=C([Se]CC(OC(=O)[C@@H](CO)NC(=O)OC(C)(C)C)C(=O)NCCCCCC(=O)OCc2ccccc2)C(=O)c2ccccc2C1=O (stereo not given in full),-72.6% (active)
20,CC1(C)CC[C@]2(CO)CC[C@]3(C)[C@H](CC[C@@H]4[C@@]5(C)CC[C@H](O)C(C)(C)[C@@H]5CC[C@]43C)[C@H]2[C@H]1O,68.2%

row,Structure (SMILES),growth
1,Cn1cc(-c2nc(-c3c[nH]c4c(Cl)nccc34)cs2)c2ccccc21,86.1%
2,O=C1C=CC2(O)OC(c3ccccc3)CC(=O)C2=C1O (stereo not given),79.7%
3,Cc1ccc(-c2nnc(SCc3nc(N)nc(Nc4ccccc4F)n3)n2-c2ccccc2)cc1,87.7%
4,O=c1c(/C=C/c2c(O)ccc3ccccc23)nnc2sc(-c3cccc([N+](=O)[O-])c3)nn12,52.7%
5,Cc1ccc(-c2nn(CC(=O)N3CCOCC3)c(N)c2C#N)cc1,100%
6,Cc1cc(C)n(C(=O)CSc2nc3sc4c(c3c(=O)n2-c2ccccc2)CCCCC4)n1,99%
7,Cc1ccc(Nc2nc(N)nc(N)c2N=O)cc1Cl,70.8%
8,CCC(=C(c1ccc(OCCN(CC)CC)cc1)c1ccc(OCCN(CC)CC)cc1)c1ccc(Cl)cc1,-50.7% (active)
9,CCCCC1=C(Br)C(=O)c2ncccc2C1=O,90%
10,O=C(Nc1ncc(Cc2ccccc2)s1)c1cc(-c2ccccc2)nc2ccccc12,94.8%
11,COc1ccccc1NC(=O)n1c(=O)cc(C)c2ccc(O)cc21,99.9%
12,Cc1cc(N2CCOCC2)nc(N(CCCNc2ccnc3cc(Cl)ccc23)Cc2ccc3c(c2)OCO3)n1,15.9%
13,CCN1C(=O)N(CC)C2C1NN=c1s/c(=C\c3ccc(F)cc3)c(=O)n12 (stereo not given),25.4%
14,COC(=O)[C@@H](Cc1c[nH]c2ccccc12)NC[C@@H](O)CN1C(=O)/C(=C\c2cc(OC)c(OC)c(OC)c2)c2ccccc21,46.2%
15,COc1cc2ncnc(Nc3ccc(S(=O)(=O)Nc4cc(C)on4)cc3)c2cc1OCCCN1CCOCC1,103%
16,C/C(=C(\c1ccc(OCCCN(C)C)cc1)c1ccc(OC(=O)Cc2ccccc2)cc1)c1ccc(Cl)cc1,75.9%
17,[2H]C([2H])([2H])Oc1c(F)cccc1/C=C/C(=O)/C=C(O)/C=C/c1cccc(F)c1OC([2H])([2H])[2H],88.4%
18,O=C1C(c2c(O)[nH]c3ncccc23)=Nc2ccccc21,73%
19,C=CCn1c(SCC(=O)Nc2ccc(C(=O)/C=C/c3ccc(Cl)cc3)cc2)nnc1-c1ccccc1,75.2%
20,COc1ccc(C(c2cc(OC)c(OC)c(OC)c2)n2cncn2)cc1O (stereo not given),21.2%
